Source: PubChem BioAssay (National Center for Advancing Translational Sciences (NCATS))
Sampled rows, rich in hits. Any-hit rate of the full collection: about 0.97%.
PI4K2A block = inhibitors of human PI4K2A | Q9BTU6 | purified PI4K2A, ADP-Glo luminescence, 1 h; active compounds read low | activity change, negative = inhibition, % at 76.9 µM | 420,000 tested, 0.13% active; in the data active = activity change below about -50%; inconclusive = mostly about -30% to -49%;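 also: -100% = wells without enzyme as full effect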
Target sequence (Q9BTU6 whole entry, looked up): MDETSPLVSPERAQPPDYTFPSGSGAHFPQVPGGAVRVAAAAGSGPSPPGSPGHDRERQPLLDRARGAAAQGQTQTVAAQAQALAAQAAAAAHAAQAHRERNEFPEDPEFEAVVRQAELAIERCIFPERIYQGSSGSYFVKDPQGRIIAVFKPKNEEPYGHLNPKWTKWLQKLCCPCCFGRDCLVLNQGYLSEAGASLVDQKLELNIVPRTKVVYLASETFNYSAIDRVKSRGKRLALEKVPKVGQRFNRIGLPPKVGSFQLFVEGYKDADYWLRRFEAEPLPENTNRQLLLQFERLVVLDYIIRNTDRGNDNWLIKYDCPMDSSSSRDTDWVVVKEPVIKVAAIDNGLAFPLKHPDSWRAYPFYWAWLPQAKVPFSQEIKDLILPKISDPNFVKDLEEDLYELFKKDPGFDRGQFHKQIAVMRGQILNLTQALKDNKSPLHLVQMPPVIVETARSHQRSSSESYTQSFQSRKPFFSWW
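ADP-Glo luminescence measured ADP generated by PI4K2A enzyme (4 ug/mL before mixing) with 1.2 mM PI substrate (pre-mix) and 300 microM ATP (pre-mix). Tris pH7.5 buffer with MgCl2, Triton X-100; 1 h reaction at ambient temperature.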
CtBP-E1A blk = CtBP/E1A binding inhibition | AlphaScreen GST-E1A/His-CtBP binding, 1536-well; active compounds read low | activity change, % (test concentration not listed) | 340,000 tested, 0.49% active | AID 651724
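AlphaScreen with 125 nM GST-E1A and 125 nM His-CtBP (5X stocks) in Tris pH 8.0, 300 mM NaCl, BSA, Tween 20, TCEP. Compounds preincubated 2 h at 37 deg C, then glutathione donor/nickel acceptor beads added for 1 h at 37 deg C in dark.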
Six1-Eya2 blk = inhibitors of human Six1/Eya2 interaction; Q15475+O00167; AlphaScreen GST-Six1/His-Eya2 binding, biochemical; active compounds read low; activity change, % (concentration not given with the values); 360,000 tested, 0.56% active; AID 651725
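GST-Six1 + His-Eya2 (5X stock: 250/500 nM); Tris pH 8.0, 300 mM NaCl, 0.05% BSA, 0.02% Tween 20; GSH donor/Ni acceptor beads; 1 h 37 °C dark; AlphaScreen readout.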
CCT chaperon mod = cytosolic chaperonin activity modulation; purified chaperonin ATPase assay, HTRF ADP detection, 30 min; activity change, % (no concentration beside the values), hits read low; 360,000 tested, 0.3% active; AID 651819; in the data active = activity change below about -30%
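First, chaperonin was dispensed at 40 nM or 20 nM final depending on batch activity. Next, compounds were pinned at 76 uM and ATP added at 10 uM. After 30 min at 37 °C, ADP detection reagents ran 30 min at ambient temperature.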
Eya2 phos inh = inhibitors of human Eya2 phosphatase activity; AID 488837; recombinant Eya2, OMFP fluorescence dephosphorylation (OMFP is methylfluorescein phosphate); 330,000 tested, 0.006% active; Potency, µM (top dose mostly 76.9 µM), for inactives: top-dose activity, negative = inhibition, usual class: inhibitors; O00167; active = well fitted inhibition curve with a large enough effect; inconclusive = small, poorly fitted or top-dose-only effect, or effect the other way; also: potency is read from the fitted curve at half-maximal effect
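Eya2 (0.2 uM) preincubated 10 min at ambient with compound, then OMFP substrate added at 50 uM; 10 min reaction in 50 mM HEPES pH 7.5, 50 mM NaCl, 5 uM MgCl2, 0.05% BSA, 1 mM DTT. Fluorescence read at Ex 485/Em 525 nm.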
* = called active by the depositor; ? = inconclusive; . = not tested or not shown. Rule as the data show it, unless noted: active = activity change below about -65%; inconclusive = mostly about -30% to -63%; inactive = weaker than that. Unless noted, % is scaled to controls: 0 for no effect and ±100 for the full control effect.

SMILES | PI4K2A block | CtBP-E1A blk | Six1-Eya2 blk | CCT chaperon mod | Eya2 phos inh
CC(=O)Nc1ccc(NC(=O)c2cc3sccc3n2Cc2ccc(Cl)cc2)cc1 | 3.4 | . | . | . | .
O=[N+]([O-])c1ccc(Sc2cccc3cccnc23)c([N+](=O)[O-])c1 | -28.5 | -97.9* | -94.4* | -0.8 | 16.2%
O=C(O)C1=C(C2CCCCC2)C(=O)c2ccccc21 | 8.2 | -15.2 | 24.6 | -4.9 | .
CCc1ccc(N2CC(C(=O)N/N=C/c3cc([N+](=O)[O-])ccc3O)CC2=O)cc1 (configuration not stated) | -3.0 | -88.4* | -79.8* | -0.2 | 17.2%
CCCCC(=O)N1CCC(NS(=O)(=O)c2ccc3c(c2)CCN3C(C)=O)CC1 | 1.5 | . | . | . | .
O=C(/C=C/c1ccco1)Oc1cccc2cccnc12 | -4.0 | -0.2 | -79.3* | 0.0 | -28.5%
CC(=O)c1ccc(N=Nc2ccc(N(C)C)cc2)cc1 | -7.8 | -12.8 | ? | 1.5 | -2.8%
CCC(=O)N1CCC1(C)C(=O)Nc1ccc(OC)c(OC)c1 (configuration not stated) | -4.5 | 5.8 | 4.8 | 0.6 | .
CC1(CCc2ccccc2)NC(=O)N(CC(=O)Nc2ccccc2)C1=O (configuration not stated) | 0.1 | 7.4 | -5.6 | -0.1 | 0.1%
Cc1cc(N2CCN(C(=O)Oc3ccc(-c4ccccc4)cn3)CC2)c2ccccc2n1 | -0.8 | . | . | . | .
O=c1cc(CSc2ccc(Cl)cc2)nc(-c2ccccc2)[nH]1 | 4.2 | 0.9 | 9.4 | -1.7 | 6.1%
CC(=O)N[C@H]1[C@H]([C@H](O)[C@H](O)CO)OC(C(=O)O)=C[C@@H]1N=C(N)N | 3.0 | . | . | . | .
CCn1c(C)nc2cc(-c3nc4n(n3)Cc3ccccc3-4)ccc21 | -68.9* | 0.0 | 12.2 | 2.6 | -10.3%
CCCCc1cc(=O)oc2cc(OCC(=O)NC(Cc3c[nH]c4ccc(O)cc34)C(=O)O)ccc12 (configuration not stated) | -67.6* | 0.0 | -2.7 | -0.6 | 2.4%
O=C(CSc1n[nH]c(-c2ccccn2)n1)Nc1ccccc1 | -3.2 | -101.0* | -95.0* | -1.9 | -2.1%
O=[N+]([O-])c1ccc(Cl)c2cccnc12 | -1.0 | -1.9 | -10.8 | 0.1 | -3.1%
CC1Oc2ccccc2C=C1/C=N/NC(=O)c1ccccc1 (configuration not stated) | 3.2 | 4.4 | -3.7 | -45.2* | 3.0%
O=C1[C@@H]2[C@H]3CC[C@H](C3)[C@@H]2C(=O)N1CCCCN1CCN(c2ncccn2)CC1 | -1.0 | . | . | . | .
C#CC(C)(CC)OC(=O)c1ccccc1C(=O)O (configuration not stated) | 1.7 | . | . | . | .
COc1ccc(S(=O)(=O)N2N=C(c3cccc(NS(C)(=O)=O)c3)CC2c2ccco2)cc1 (configuration not stated) | -2.1 | . | -24.2 | -68.9* | 4.6%
N/C(=N\OC(=O)c1ccc(Cl)cc1)c1ccccn1 | -69.5* | 2.9 | -0.2 | -1.8 | 0.5%
Cc1ccc(Cn2c(C(=O)O)c(CNCc3ccc(OC(C)C)cc3)c3ccc(C)cc32)cc1 | 1.1 | . | . | . | .
Cc1cc(C)c(SSc2nnnn2-c2ccccc2)c(C)c1 | -25.3 | -3.6 | 4.0 | -38.0* | .
CC(=O)N1CCCC1c1nc2ccccc2n1Cc1ccccc1 (configuration not stated) | 0.6 | . | . | . | .
CC(NC(=O)/C(C#N)=C1\N=C(NC(=O)c2ccco2)c2ccccc21)c1ccccc1 (configuration not stated) | 4.2 | -11.6 | -15.2 | -0.7 | 56.2µM*
SMILES | PI4K2A block | CtBP-E1A blk | Six1-Eya2 blk | CCT chaperon mod | Eya2 phos inh
CCn1c(=O)n(-c2ccc3c(c2)OCO3)c2nc(-c3cc(OC)ccc3OC)nc(C(N)=O)c21 | -4.2 | . | . | . | .
O=C(O)c1cc2ccccc2cn1 | -25.6 | -84.2* | -79.9* | 1.2 | .
Cc1c(Cl)cccc1Nc1nn2c(=O)c3ccc(C(=O)N(C)Cc4ccccc4)cc3nc2s1 | 3.7 | . | . | . | .
Cc1c(CCC(=O)O)c(=O)oc2cc3occ(-c4ccc(Cl)cc4)c3cc12 | -2.5 | -71.0* | ? | 0.0 | -4.6%
CC(=O)SCC(CC(=O)c1ccc(C)cc1)C(=O)O (configuration not stated) | 4.1 | . | . | . | .
Cc1cc(C)cc(NC2=C(N)C(=O)c3ccccc3C2=O)c1 | -50.3* | ? | -70.2* | -3.5 | -6.3%
O=C(C1CCC1)N1CCc2cc(S(=O)(=O)N3CCN(c4ccccc4)CC3)ccc21 | 0.8 | . | . | . | .
CC1Cc2ccccc2N1C(=O)COC(=O)/C=C/c1cccc(F)c1 (configuration not stated) | -6.8 | -89.8* | -25.9 | 0.0 | -4.1%
O=[N+]([O-])c1ccc(/C=N/N/C(=N/c2ccccn2)c2ccccn2)cc1 | -2.9 | 7.9 | -1.8 | 3.3 | 8.1%
Cc1ccc2cc(C)c(Sc3nnnn3-c3ccccc3)nc2c1 | 4.9 | 12.3 | 0.1 | -15.1 | -7.1%
Cc1c(C)c2cccnc2c2ncccc12 | -14.9 | -95.4* | -92.5* | 3.8 | 7.6%
O=C(CSc1cccc2cccnc12)OCC(=O)c1ccccc1 | -0.8 | -93.3* | -87.7* | 0.0 | -11.7%
Cc1ccc(S(=O)(=O)N(C)C[C@H]2Oc3c(NC(=O)Nc4cccc5ccccc45)cccc3C(=O)N([C@@H](C)CO)C[C@@H]2C)cc1 | -1.7 | -75.1* | -71.2* | 1.1 | 7.2%
O=C(N/N=C/c1ccc(OC(=O)c2ccccc2Cl)cc1)c1cc(O)cc(O)c1 | -3.1 | -74.3* | -68.1* | -5.0 | 3.9%
Cc1cccc(C)c1NS(=O)(=O)c1c(C)[nH]c(=O)[nH]c1=O | -0.9 | -2.0 | -1.6 | -36.8* | -6.3%
Cc1ccc(S(=O)(=O)Nc2cccc3ncccc23)s1 | -11.1 | -81.4* | -86.2* | -0.1 | 10.1%
COCCN(C(=O)CSc1nc2ccc(C)cc2[nH]1)c1c(N)n(Cc2ccccc2)c(=O)[nH]c1=O | 0.6 | 1.7 | 4.3 | -38.8* | 8.1%
CC(=O)/C(=N/Nc1ccc([N+](=O)[O-])cc1)N1CCCc2ccccc21 | 2.7 | 2.1 | 0.4 | -0.1 | 9.3%
Cc1ncc(CO)c(/C=N/Nc2ccc(C(F)(F)F)cn2)c1O | -7.1 | -95.5* | -75.3* | 0.6 | 5.1%
Cc1cc(C(=O)N/N=C/c2cc(Cl)cc([N+](=O)[O-])c2O)n[nH]1 | -2.0 | -80.9* | ? | 0.9 | 7.7%
CO/N=C(\C(=O)N[C@@H]1C(=O)N2C(C(=O)O)=C(CSc3nc(=O)c(O)nn3C)CS[C@H]12)c1csc(N)n1 | -7.7 | . | . | . | .
Cc1c(CCC(=O)NCC(=O)O)c(=O)oc2cc3occ(-c4ccccc4)c3cc12 | -12.6 | -25.5 | ? | 0.8 | -27.5%
O=C(Nc1ccc(-c2noc(CCc3ccccc3)n2)cc1)c1ccco1 | 0.0 | 0.8 | -3.6 | -55.8* | -6.1%
COc1ccc2nc(C)cc(SCC(=O)N/N=C/c3ccc(O)cc3O)c2c1 | -4.7 | -69.8* | -73.8* | 0.0 | 3.2%
Cn1ncc2c(N3CCN(c4ccccc4Cl)CC3)ncnc21 | -10.9 | . | . | . | .
Cc1cc(C)cc(OCC(=O)NCC(c2ccc(Cl)cc2)N2CCCCC2)c1 (configuration not stated) | -0.3 | . | . | . | .
Nc1ccc(-c2nc3ccc(N)cc3s2)cc1 | -15.9 | -6.1 | -9.6 | -0.2 | -9.5%
COC(=O)/C(=C1/Oc2cc(C)oc(=O)c2S1)C(F)(F)F | -19.5 | -83.2* | ? | -2.0 | -26.5%
